Assay outcomes (PubChem)
Rows were chosen to be rich in hits. Some 10% of all compounds tested hit in one or more screens of this group.
Pf growth 48h = Primary qHTS for delayed death inhibitors of the malarial parasite plastid, 48 hour incubation | Potency, µM (top dose mostly 28.7 µM), usual class: inhibitors | hit rate 5.9% among 310,000 | P. falciparum luciferase growth in erythrocytes, 48 h | AID 504832, 2011; active = well fitted inhibition curve with a large enough effect; inconclusive = small, poorly fitted or top-dose-only effect, or another doubt; inactive = no such curve, though single readings can be large or run the other way
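Cell-based growth assay: transgenic P. falciparum expressing firefly luciferase, cultured in red cells within RPMI 1640 containing 0.5% w/v Albumax, 24 mM bicarbonate and gentamycin. A drop in luciferase activity indicates inhibition.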
SARS PLpro yeast = qHTS of Yeast-based Assay for SARS-CoV PLP; S. cerevisiae expressing SARS-CoV PLpro, growth rescue; Potency, µM (top dose mostly 32.9 µM), actives largely listed as activators; hit rate 0.19% among 330,000; AID 485353, 2010; also: nearly all actives have a fitted effect of over 55% in size
Pf growth 96h = Primary qHTS for delayed death inhibitors of the malarial parasite plastid, 96 hour incubation | hit rate 6.9% among 320,000 | P. falciparum luciferase reporter growth, 96 h | Potency, µM (doses to about 28.7 µM), actives largely listed as inhibitors; active = well fitted inhibition curve with a large enough effect; inconclusive = small, poorly fitted or top-dose-only effect, or another doubt; inactive = no such curve, though single readings can be large or run the other way
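Parasite growth measured via integrated firefly luciferase reporter in P. falciparum. Infected erythrocytes at 2% hematocrit, 0.05% parasitemia final were treated 96 hours at 37 C under 5% CO2, and luminescence was read.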
NS1 inh = qHTS Assay for Inhibitors of Influenza NS1 Protein Function; Potency, µM (highest dose often 46.1 µM); hit rate 0.4% among 270,000; also: actives are rising curves; nearly all actives have a fitted effect of over 50% in size
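A cell-based growth assay was used: compounds that relieve NS1-induced slow growth of budding yeast raise OD600. Assay medium was yeast nitrogen base with ammonium sulphate and -URA supplement, pH 6.0, with 2% galactose.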
Of the large screens only hits and unclear results are named; the others gave an inactive call. Unless noted, calls follow the shape of the full dose curve.

CC1CCCCN1C(=O)CSc1nnc2c(n1)[nH]c1ccc(F)cc12 (stereo not drawn)	Pf growth 48h inconclusive
COc1cc(-c2cc(N)n(S(=O)(=O)c3ccc(F)cc3)n2)cc(OC)c1OC	none (no result: Pf growth 48h)
COc1ccc(-n2c3c(cc(C(=O)NNc4ccccc4)c2=O)C(=O)CC(C)(C)C3)cc1	none (no result: NS1 inh)
Cc1ccccc1S(=O)(=O)O[C@@H]1NS(=O)(=O)c2ccccc21	none (no result: Pf growth 48h, SARS PLpro yeast, Pf growth 96h)
CCN(CC)CCOCCOC(=O)C1(c2ccccc2)CCCC1	Pf growth 48h 3µM, Pf growth 96h 3.4µM (no result: SARS PLpro yeast)
CCC1(c2ccc(F)cc2)NC(=O)NC1=O (stereo not drawn)	none
O=C(CSc1nnc(SCc2cccc3ccccc23)s1)N/N=C/C=C/c1ccccc1[N+](=O)[O-]	none
CCn1ncc(/C=N/N=C2\CCC3C4CCc5cc(O)ccc5C4CCC23C)c1C (stereo not drawn)	Pf growth 96h 1.65µM (no result: Pf growth 48h)
Cc1cc(O)c(C(C)C)cc1C1(c2cc(C(C)C)c(O)cc2C)OC(=O)c2ccccc21	Pf growth 48h 2.1µM, Pf growth 96h 1.2µM
Cc1ccc2nc(-c3ccccc3)cc(C(=O)N(C)CC(=O)Nc3ccccc3Br)c2c1	Pf growth 48h 13µM, Pf growth 96h inconclusive (no result: NS1 inh)
O=C(CCN1C(=O)c2ccccc2C1=O)Nn1cnnc1	Pf growth 96h 2.9µM
CCOC(=O)C1=C(COC(=O)CC(C)c2ccccc2)NC(=O)NC1C (stereo not drawn)	none (no result: NS1 inh)
Cc1onc(-c2c(F)cccc2Cl)c1C(=O)O/N=C(\N)c1ccc([N+](=O)[O-])o1	Pf growth 48h 8.3µM, Pf growth 96h 12µM
CCN(CC)c1ncc(C#N)c(N)n1	none
CN(C(=O)COC(=O)C12CC3CC(CC(C3)C1)C2)c1c(N)n(Cc2ccccc2)c(=O)[nH]c1=O	none (no result: NS1 inh)
Cc1ccc(N2CC(C(=O)OCC(=O)c3ccc(F)cc3)CC2=O)cc1 (stereo not drawn)	Pf growth 96h 2.9µM
Cn1c(CN2CCCCC2)nc2cc(NC(=O)c3cccc(Br)c3)ccc21	Pf growth 96h 4.7µM (no result: Pf growth 48h)
COC(C(=O)NC1CCCCCCC1)c1ccccc1 (stereo not drawn)	Pf growth 96h 3.3µM
CCN1CCN(c2ccc(Cl)cc2NC(=O)c2ccco2)CC1	Pf growth 48h inconclusive, Pf growth 96h inconclusive (no result: NS1 inh)
Cc1cccc2c(C(=O)N3CCCCC3)cc(-c3ccccc3)nc12	Pf growth 48h 9.3µM
Cc1ncc(CO)c(/C=N/Nc2cccc(Cl)n2)c1O	Pf growth 48h inconclusive
CN(C)c1nc(N2CCN(c3ccccc3)CC2)c(C#N)c(=O)o1	none
Cc1ccc(Cn2nc(C)c(NC(=O)CCCn3nc([N+](=O)[O-])c(Cl)c3C)c2C)cc1	none
COc1cc2c(cc1OC)CN(Cc1cc(=O)oc3c(C)c(C)ccc13)CC2	Pf growth 96h 13µM
COC(=O)CCn1[nH]c(=O)c2ccccc2c1=O	Pf growth 96h 9.28µM
O=[N+]([O-])c1ccc(Cl)cc1Sc1nc2ccccc2o1	Pf growth 48h 8.28µM
Cc1c(C(=O)O)sc2nc(/C=C/c3cccc(F)c3)[nH]c(=O)c12	none
COc1ccc(C(=O)Nc2ccccc2N2CCCCC2)cc1[N+](=O)[O-]	Pf growth 48h inconclusive, Pf growth 96h 12µM
CC(C)CCOC(=O)/C(=C/c1ccco1)NC(=O)/C=C/c1ccccc1	Pf growth 48h inconclusive, Pf growth 96h 4.1µM
O=C(CCCCCN1C(=O)c2ccccc2C1=O)NCc1ccco1	Pf growth 96h 1µM (no result: Pf growth 48h)
CCCNC(=O)c1ccc(N2CCC3(CC2)CC(c2ccccc2)=NO3)c(NC(=O)Cc2ccc(F)cc2)c1	Pf growth 48h inconclusive, Pf growth 96h 4.7µM, NS1 inh inconclusive
CC1(C)CC(=O)C(C=NCCN2CCN(C3CC(=O)N(c4ccc(Br)cc4)C3=O)CC2)=C(O)C1 (stereo not drawn)	Pf growth 96h 13.1µM
O=C(CC1Sc2ccccc2NC1=O)OCc1cc(=O)oc2cc(O)ccc12 (stereo not drawn)	Pf growth 96h 4.7µM
COC(=O)c1ccc(-n2c(C)cc(C(=O)CSc3cccc[n+]3[O-])c2C)cc1	none (no result: NS1 inh)
CCCc1nnc(NC(=O)C23CC4CC(CC(C4)C2)C3)s1	none
c1ccc(C(c2ccccc2)c2noc(CN3CCC(c4ccncc4)CC3)n2)cc1	Pf growth 48h 10.4µM, Pf growth 96h inconclusive
Cc1ccc(F)cc1NC(=O)COC(=O)c1ccc2ncsc2c1	none (no result: NS1 inh)
COC(=O)c1ccc2[nH]c3cccc(/C(=C/c4ccccc4)c4ccccc4)c3c2c1	Pf growth 48h inconclusive, Pf growth 96h 3.7µM
COc1ccc(S(=O)(=O)Nc2cccc3c2O[C@H](CN(C)C(=O)NC2CCCCC2)[C@@H](C)CN([C@H](C)CO)C3=O)cc1	none (no result: Pf growth 48h, Pf growth 96h, NS1 inh)
N#CC1=C(N)Oc2cc3ccccc3cc2C1c1cccnc1 (stereo not drawn)	Pf growth 48h inconclusive, Pf growth 96h inconclusive
COc1ccc(CCN2CC(C(=O)N3CCCCCC3)CCC2=O)cc1 (stereo not drawn)	none
CNC[C@@H](CC1CCCCC1)NC[C@H](CC(C)C)NCCc1cccc(C(F)(F)F)c1	Pf growth 48h inconclusive, Pf growth 96h 1.9µM, NS1 inh inconclusive
Cc1ccccc1NC(=O)c1ccccc1-c1ccccc1	Pf growth 96h inconclusive
O=C(Nc1cc(S(=O)(=O)N2CCCCC2)ccc1N1CCOCC1)c1ccc(F)cc1	Pf growth 48h inconclusive, Pf growth 96h inconclusive (no result: NS1 inh)
Cc1cc(C)cc(NC(=O)C(Sc2ncnc3ccccc23)c2ccccc2)c1 (stereo not drawn)	Pf growth 48h 12µM, Pf growth 96h 3.3µM, NS1 inh inconclusive
COc1cc(-c2nnc(COC(=O)c3nn(CC(C)C)c(=O)c4ccccc34)o2)cc(OC)c1OC	none (no result: NS1 inh)
COc1ccc(S(=O)(=O)N2CCCCC2)cc1NC(=O)CCOc1cc(C)ccc1C	Pf growth 48h inconclusive, Pf growth 96h 11.7µM (no result: NS1 inh)
CCN(CC(=O)Nc1cccc(OC)c1)C(=O)c1cccc(S(=O)(=O)N2CCc3ccccc32)c1	Pf growth 48h 12µM, Pf growth 96h inconclusive (no result: NS1 inh)
CCOC(=O)C1CCCN(S(=O)(=O)CCNC(=O)c2ccc(F)cc2)C1 (stereo not drawn)	none (no result: NS1 inh)
COC(=O)c1cc(S(=O)(=O)N2CCCCC2)ccc1N1CCOCC1	Pf growth 48h inconclusive (no result: NS1 inh)
COc1ccc(N(CC(=O)NCc2ccccc2C)S(=O)(=O)c2ccccc2[N+](=O)[O-])c(OC)c1	Pf growth 48h inconclusive, Pf growth 96h 10µM
Cc1nn(S(=O)(=O)c2ccc(Br)cc2)c(C)c1S(=O)(=O)N1CCOCC1	none
Cc1c(N(C)S(=O)(=O)c2cccc(C(=O)NCC3CCCO3)c2)c(=O)n(-c2ccccc2)n1C (stereo not drawn)	Pf growth 96h inconclusive (no result: NS1 inh)
CC(C)C(=O)c1cn(CC(=O)NCc2ccc3c(c2)OCO3)c2ccccc12	Pf growth 48h 12µM
COc1cccc(/C=N/NC(=O)CSc2cccc3cccnc23)c1	Pf growth 96h inconclusive
CCC12C(=O)C(CC)(C(c3ccccc3)=C1c1ccccc1)[C@@H]1C(=O)N(c3ccccc3)C(=O)C12 (stereo partly drawn)	Pf growth 48h 2.1µM, Pf growth 96h inconclusive
C=CCn1c(CCNC(=O)c2ccccc2F)nnc1SCC(=O)Nc1nc2ccccc2s1	Pf growth 96h 11.7µM (no result: Pf growth 48h)
O=C(CCN1C(=O)c2ccccc2S1(=O)=O)NCc1ccco1	Pf growth 96h 12µM
